The list is not random: actives were taken first. Their share in the collection is about 4%.
OvCa metastasis: Primary qHTS assay for Inhibitors of ovarian cancer metastasis using an organotypic tumor microenvironment (TME) model; SKOV3ip1-GFP adhesion/invasion on 3D omental model, fluorescence; AID 1963576, 2024; actives 0.1% (n = 46,000); Potency, µM (doses to about 45.8 µM), for the others: at the top dose activity change, negative = inhibition, most hits filed as inhibitors;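 note: potency is the fitted concentration of half-maximal effect; plate controls were DMSO wells for no effect and tomatine positive control wells for full effect; nearly all actives have a fitted effect of over 65% in size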
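A 3D layer of primary human omental fibroblasts, mesothelial cells, fibronectin and collagen I, grown 48 hr, received SKOV3ip1-GFP cells in serum-free medium plus compounds at 0.36-46 umol/L. After 2 hr RT and 16 hr 37 C, fixed adherent GFP cells were counted; normalized to DMSO and tomatine.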
NTMT1 inhibitor: Primary qHTS for Inhibitors of N-terminal methyltransferase 1 (NTMT1): MTaseGlo Assay; Potency, µM (titrated, usually from 114 µM), without a hit: top-dose activity change, negative = inhibition, usual class: inhibitors; AID 1645870, 2021; NTMT1 MTase-Glo SAH luminescence, purified enzyme; N-terminal Xaa-Pro-Lys N-methyltransferase 1 (Homo sapiens), Q9BV86; actives 2.5% (n = 59,000);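 note: potency is the fitted concentration of half-maximal effect; plate controls were DMSO vehicle for no effect and no enzyme for full effect; nearly all actives have a fitted effect of over 65% in size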
Target sequence (Q9BV86 whole entry, looked up): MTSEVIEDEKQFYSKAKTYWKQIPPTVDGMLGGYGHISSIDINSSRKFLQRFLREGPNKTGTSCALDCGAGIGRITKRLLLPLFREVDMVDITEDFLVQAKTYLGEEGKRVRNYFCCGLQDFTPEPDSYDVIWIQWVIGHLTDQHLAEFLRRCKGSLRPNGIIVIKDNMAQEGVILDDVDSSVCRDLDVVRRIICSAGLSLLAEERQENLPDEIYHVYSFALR
GALC G270D act: A Novel Cell-Based Assay to Identify Small Molecules for B -Galactocerebrosidase; P54803; 145M-Twi-hGALC-G270D cells (Twitcher mouse brain line with human GALC G270D), HMU-beta-Gal fluorescence, 48 h; Potency, µM (doses to about 57.5 µM), usual class: activators; actives 0.1% (n = 45,000); AID 1159614, 2016; note: potency is the fitted concentration of half-maximal effect; 0% is about no effect; nearly all actives have a fitted effect of over 65% in size
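Fluorescence readout: HMU-β-gal cleavage by mutant GALC (0.1 mM final, citrate/phosphate pH 5.2 with 1 mg/mL taurocholate), stopped with carbonate/bicarbonate plus Triton X-100. Cells: murine Twitcher 145M-Twi expressing human G270D GALC; qHTS for activators.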
p53null 32C tox: qHTS Screen for Compounds that Selectively Target Cancer Cells with p53 Mutations: Cytotoxicity of p53 Null Cells at the Permissive Temperature. H1299-neo p53 null cells, ATP luminescence, 24 h, 32C. Potency, µM (highest dose often 46.1 µM), for the others: at the highest dose activity change, negative = cytotoxicity, most hits filed as cytotoxic. actives 0.62% (n = 55,000). AID 903, 2007;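 note: potency is the fitted concentration of half-maximal effect; 0% = DMSO only and -100% = full killing by 100 µM tamoxifen; nearly all actives have a fitted effect of over 55% in size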
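AC50 values derive from Hill modelling of qHTS concentration-response data (up to 46 uM) in H1299-neo cells. Cells were treated 24 h at 32C following overnight attachment at 37C; viability was read as cellular ATP.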
p53null 39C tox: qHTS Screen for Compounds that Selectively Target Cancer Cells with p53 Mutations: Cytotoxicity of p53 Null Cells at the Nonpermissive Temperature; H1299 p53-null (neo) cells, 39C, ATPlite viability, 24 h; Potency, µM (highest dose often 46.1 µM), inactives show at the highest dose activity, negative = cell killing, usual class: cytotoxic; actives 0.97% (n = 55,000); AID 904, 2007;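 note: potency is the fitted concentration of half-maximal effect; 0% = DMSO only and -100% = full killing by 100 µM tamoxifen; nearly all actives have a fitted effect of over 50% in size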
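Concentration-response (up to 46 uM) was run for 24 h at the nonpermissive 39C on H1299-p53A138V or H1299-neo cells. ATP content was measured with ATPlite luminescence. AC50 values were Hill-modeled after normalizing between DMSO and 100 uM tamoxifen killing.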
DRV1 agonist: qHTS for Agonists of Human Resolvin D1 Receptor DRV1; activation, % at 76.9 µM; Probable G-protein coupled receptor 32 (Homo sapiens), O75388; actives 2.5% (n = 48,000); AID 1346428, 2018; CHO-K1 GPR32 beta-arrestin PathHunter luminescence, 90 min; zero percent set by DMSO-only wells;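 active = activation of at least 60% and not above a set upper limit, about 1 call in 100 departs from these limits; inconclusive = activation of 40% to 60%, or above that upper limit; inactive = activation under 40%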; note: 0% is about no effect
Target sequence (O75388 whole entry, looked up): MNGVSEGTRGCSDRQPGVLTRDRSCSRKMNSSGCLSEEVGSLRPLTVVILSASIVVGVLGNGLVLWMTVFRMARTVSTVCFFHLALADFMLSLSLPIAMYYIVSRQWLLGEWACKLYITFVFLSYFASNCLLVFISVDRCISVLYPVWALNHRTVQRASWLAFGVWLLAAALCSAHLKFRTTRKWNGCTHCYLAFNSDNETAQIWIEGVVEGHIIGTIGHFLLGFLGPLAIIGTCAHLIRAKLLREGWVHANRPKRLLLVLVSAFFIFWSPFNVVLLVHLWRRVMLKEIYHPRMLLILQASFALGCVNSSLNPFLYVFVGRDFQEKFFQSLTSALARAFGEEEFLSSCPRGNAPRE
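Cells are plated overnight, treated with compounds in DMSO for 90 minutes at 37 °C, and developed with PathHunter detection reagent for 1 hour before luminescence is read; signal reflects beta-arrestin binding to GPR32 in engineered CHO-K1 cells.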
Sfp PPTase inh: qHTS Assay for Inhibitos of Bacillus subtilis Sfp phosphopantetheinyl transferase (PPTase): Chemistry Optimization Followup; shares compounds with NTMT1 inhibitor; actives 78% (n = 230); Potency, µM (highest dose often 114 µM), for inactives: at the highest dose activity change, negative = inhibition, actives largely listed as inhibitors; purified Sfp PPTase enzyme activity, qHTS
HM489 growth: qHTS for Inhibitos of Bacillus subtilis Sfp phosphopantetheinyl transferase (PPTase): Chemistry Optimization Followup in B. Subtilis HM489; shares compounds with NTMT1 inhibitor; actives 50% (n = 220); Potency, µM (series often up to 114 µM), inactives show at the top dose activity change, negative = inhibition, most hits filed as inhibitors; B. subtilis HM489 (acpS-) growth, BacTiter-Glo, 5 h
Sfp PPTase gel: Gel-Based Assay for Inhibitos of Bacillus subtilis Sfp phosphopantetheinyl transferase (PPTase): Chemistry Optimization Followup | shares compounds with NTMT1 inhibitor | purified Sfp PPTase, gel-based product detection | Potency, µM (series often up to 250 µM), for the others: at the top dose activity change, negative = inhibition, hits mostly inhibitors | actives 54% (n = 220)
Sfp inh SAR2: qHTS Assay for Inhibitors of Bacillus subtilis Sfp phosphopantetheinyl transferase (PPTase): SAR Round 2; AID 602370, 2012; shares compounds with NTMT1 inhibitor; Potency, µM (top dose mostly 57.1 µM), for inactives: at the top dose activity change, negative = inhibition, usual class: inhibitors; actives 87% (n = 230); purified Sfp enzyme, PPTase activity, qHTS
HSD17B4 inh: Extended Characterization of HPGD Inhibitors: Counterscreen Against HSD17b4 | AID 743187, 2013 | shares compounds with NTMT1 inhibitor | purified HSD17B4, estradiol/NAD+, NADH fluorescence | actives 10% (n = 230) | Potency, µM (highest dose often 57.1 µM), for the others: at the highest dose activity change, negative = inhibition, usual class: inhibitors
ALDH1A1 counter: Extended Characterization of HPGD Inhibitors: Counterscreen Against ALDH1A1. shares compounds with NTMT1 inhibitor. recombinant ALDH1A1, NADH fluorescence, propionaldehyde/NAD+. Potency, µM (series often up to 57.1 µM), for inactives: at the top dose activity change, negative = inhibition, most hits filed as inhibitors. actives 93% (n = 230)
NNMT counter: Counterscreen qHTS for Inhibitors of N-terminal methyltransferase 1 (NTMT1): NNMT MTaseGlo assay. shares compounds with NTMT1 inhibitor. NNMT MTase-Glo luminescence, SAH detection. Potency, µM (highest dose often 57.1 µM), for inactives: at the top dose activity, negative = inhibition, usual class: inhibitors. actives 10% (n = 120). AID 1645878, 2021
* marks the source's active call; other numbers are inactive results; i = inactive; ? = inconclusive; nt = not tested or not shown; ! = not active in a repeat; [ ] = remark or other dose. Unless noted, calls come from the whole dose curve; as a rule, active = well fitted curve in the direction sought with a large enough effect; inconclusive = small, poorly fitted or top-dose-only effect, or another doubt; inactive = no such curve, though single readings can be large; an effect the other way counts as inactive or inconclusive.

SMILES | OvCa metastasis | NTMT1 inhibitor | GALC G270D act | p53null 32C tox | p53null 39C tox | DRV1 agonist | others
COc1cc(CCc2ccc(OCC=C(C)C)cc2)cc(OC)c1OC | nt | -16.2%[29.8 µM] | nt | nt | nt | nt | NNMT counter=-16.8%[38.3 µM]
COc1cccc(NC(=S)N2CCN(c3cccc(C(F)(F)F)n3)CC2)n1 | nt | ? | nt | nt | nt | nt | Sfp PPTase inh=?;HM489 growth=?;Sfp PPTase gel=4.5%;Sfp inh SAR2=?;HSD17B4 inh=-4.8%;ALDH1A1 counter=4.82µM*
CC1(C)CCCC2(C)C1CC(=O)C13CC(CCC12)C(O)(CO)C3 (stereo unspecified) | nt | -1.0%[29.8 µM] | nt | nt | nt | nt
CCCSc1nnc2n(-c3ccc(OC)cc3)c(=O)c3c4c(sc3n12)COC(C(C)C)C4 (stereo unspecified) | i | 3.0% | i | 5.7% | 3.8% | 21.0
OCCN1CCN(CC/C=C2/c3ccccc3Sc3ccc(C(F)(F)F)cc32)CC1 | nt | ? | i | nt | nt | 61.7*!
Cc1ccc(S(=O)(=O)N(C)c2ccccc2C(=O)Nc2nc(-c3ccccc3)cs2)cc1 | nt | 2.0%[57.5 µM] | nt | nt | nt | nt
CC(C)NCC(O)c1ccc2ccccc2c1 (stereo unspecified) | nt | ? | i | nt | nt | 68.2*
c1ccc(-c2ncc(CN3CCN(c4ncccn4)CC3)[nH]2)cc1 | nt | 6.3%[57.5 µM] | nt | nt | nt | nt
CC[C@@H](C)Nc1cc(C(=O)NC2CC3CC[C@@H](C2)N3c2ccc(C(=O)C3CC3)cn2)c(C)cc1C(N)=O (stereo partly specified) | nt | 4.1%[57.5 µM] | nt | nt | nt | nt | NNMT counter=-20.8%
Cc1ccnc(NC(=S)N2CCN(c3ccc(Br)cc3)CC2)c1 | nt | ? | nt | nt | nt | nt | Sfp PPTase inh=5.91µM*;HM489 growth=23.5µM*;Sfp PPTase gel=7.94µM*;Sfp inh SAR2=1.82µM*;HSD17B4 inh=-13.3%;ALDH1A1 counter=3.41µM*
COc1cccc(NC(=S)N2CCN(c3ccc(C(F)(F)F)cc3[N+](=O)[O-])CC2)n1 | nt | ? | nt | nt | nt | nt | Sfp PPTase inh=?;HM489 growth=?;Sfp PPTase gel=31.6µM*;Sfp inh SAR2=1.45µM*;HSD17B4 inh=-14.4%;ALDH1A1 counter=1.52µM*
CCN(CCCc1ccccc1)CCCc1ccccc1 | nt | ? | i | nt | nt | 30.6
CC(=O)c1c(OCCN2CCCCC2)c(OCCC(C)c2ccc(F)cc2)c2oc(C)nc2c1C (stereo unspecified) | nt | ? | nt | nt | nt | nt | NNMT counter=?
NC(=NCCCCCCN=C(N)/N=C(\N)Nc1ccc(Cl)cc1)/N=C(\N)Nc1ccc(Cl)cc1 | nt | 25.1µM*! | i | nt | nt | 86.5* | NNMT counter=?
Cc1ccc2ncc(C(=O)NCCc3ccc(S(N)(=O)=O)cc3)c(=O)n2c1 | i | -26.9% | i | 3.8% | -18.4% | -0.4
CC(=O)c1ccc(N2CCN(C(=S)Nc3cc(C)ccn3)CC2)cc1 | nt | ? | nt | nt | nt | nt | Sfp PPTase inh=5.91µM*;HM489 growth=16.7µM*;Sfp PPTase gel=5.01µM*;Sfp inh SAR2=1.02µM*;HSD17B4 inh=?;ALDH1A1 counter=7.64µM*
CCN(CC)S(=O)(=O)c1ccc2c(c1)N(CC(=O)N1CCN(c3cc(Cl)ccc3C)CC1)C(=O)CO2 | -1.2% | -3.6% | i | 0.5% | 14.5% | -8.1
Cc1cc(-c2ncc(CC(=O)Nc3ccc(-c4cnccn4)cn3)cc2C)ccn1 | -0.5% | 4.9%[57.5 µM] | nt | nt | nt | nt | NNMT counter=?
Cc1ccc(-c2nc(NC(=O)CSc3cc(C)c4ccccc4n3)ns2)cc1 | -2.7% | 39.8µM* | i | -1.9% | -5.6% | 1.7
